Source: PubChem BioAssay (The Scripps Research Institute Molecular Screening Center)
OPRM1-OPRD1 inv: mu-delta opioid heterodimer inverse agonism | P35372+P41143 | cell-based MOR-DOR heterodimer luminescence | inhibition, % at 9.3 µM | 0.21% of 340,000 active; in the data active means inhibition above about 22%, passing the limit was not always enough;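 further: 0% = cells with DMSO and 100% = wells without cells with DMSO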
Target sequence (P35372 whole entry, looked up): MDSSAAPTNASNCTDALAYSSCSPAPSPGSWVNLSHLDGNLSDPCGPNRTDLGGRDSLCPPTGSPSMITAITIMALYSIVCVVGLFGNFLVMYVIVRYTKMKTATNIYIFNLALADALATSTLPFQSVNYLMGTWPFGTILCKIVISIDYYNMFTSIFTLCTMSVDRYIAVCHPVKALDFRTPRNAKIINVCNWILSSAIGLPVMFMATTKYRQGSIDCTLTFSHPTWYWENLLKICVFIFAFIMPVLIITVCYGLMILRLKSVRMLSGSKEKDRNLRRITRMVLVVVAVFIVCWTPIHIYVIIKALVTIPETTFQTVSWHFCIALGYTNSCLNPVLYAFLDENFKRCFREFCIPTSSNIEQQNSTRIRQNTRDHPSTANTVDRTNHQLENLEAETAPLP
Target sequence (P41143 whole entry, looked up): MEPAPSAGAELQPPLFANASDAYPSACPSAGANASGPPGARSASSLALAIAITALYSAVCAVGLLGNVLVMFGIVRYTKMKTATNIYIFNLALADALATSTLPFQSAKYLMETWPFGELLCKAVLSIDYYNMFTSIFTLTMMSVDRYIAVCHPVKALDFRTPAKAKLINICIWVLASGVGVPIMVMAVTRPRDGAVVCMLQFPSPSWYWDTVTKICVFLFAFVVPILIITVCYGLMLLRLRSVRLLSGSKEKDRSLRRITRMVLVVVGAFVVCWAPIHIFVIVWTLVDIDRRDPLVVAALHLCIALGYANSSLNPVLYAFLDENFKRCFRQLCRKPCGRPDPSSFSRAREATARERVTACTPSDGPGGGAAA
OPRM1-OPRD1 ag: OPRM1-OPRD1 heterodimerization agonism; P35372+P41143; cells, luminescence; activation, % at 9.3 µM; 0.3% of 340,000 active; AID 504326; in the data active means activation above about 18%;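 further: 0% = vehicle-treated cells and 100% = reference agonist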
HTR5A inv ctr: counter-screen for OPRM1-OPRD1 inverse agonists: human HTR5A inverse agonism; P47898; AID 504634; inhibition, % at 9.3 µM; HTR5A cell line, luminescence; 0.083% of 340,000 active; in the data active means inhibition mostly above about 23%, no sharp cut-off; inactive means mostly below about 18%;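 further: 0% = cells with DMSO and 100% = no-cell wells with DMSO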
HTR5A ag: activates human HTR5A in OPRM1-OPRD1 agonist counter-screen; activation, % at 9.3 µM; 0.61% of 340,000 active; HTR5A agonist assay, luminescence, cell-based; P47898; in the data active means activation mostly above about 9.5%, no sharp cut-off; inactive means mostly below about 7.6%;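 further: 0% = cells with vehicle only and 100% = reference agonist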
Active calls of the source: *; i = inactive. Rows were chosen to be rich in hits. Some 1.1% of all compounds tested hit in one or more screens of this group.

SMILES | OPRM1-OPRD1 inv | OPRM1-OPRD1 ag | HTR5A inv ctr | HTR5A ag
COc1ccc(CN2CCN(Cc3ccc4cc(F)ccc4n3)CC2CCO)c(C)c1C (configuration not stated) | -17 | 3 | 5 | -4
Cc1cc(C(=O)NN)c2cc(Br)ccc2n1 | -4 | 1 | -41 | 13*
COc1ccccc1NS(=O)(=O)c1ccc(OC)c(OC)c1 | 7 | -1 | 10 | 10*
COc1cccc(OCC(=O)NNC(=O)c2ccc3ccccc3c2)c1 | -2 | 1 | -15 | 6
Cc1ccc(N2CC(C(=O)N3CCN(c4ccccn4)CC3)CC2=O)cc1 (configuration not stated) | 13 | -3 | -7 | 2
N#CC(=C(c1ccccc1)c1ccccc1)c1ccccc1 | 1 | 0 | 14 | -4
CCN(c1ccccc1)S(=O)(=O)c1ccc(Cl)c(NC(=O)c2ccc(=O)[nH]n2)c1 | -15 | 4 | -30 | 12*
COc1ccccc1C1CC(c2ccccc2)=NN1C(=S)Nc1ccccc1 (configuration not stated) | 1 | 0 | -4 | 2
CN1CCN(S(=O)(=O)c2ccc(Br)c3ccccc23)CC1 | 5 | -1 | -41 | 11*
O=C1OC(N2CCN(C(=O)c3ccco3)CC2)c2ccccc21 (configuration not stated) | 13 | -2 | -15 | 9.9*
O=C(c1cc(-c2ccc(Cl)cc2)n[nH]1)N1CCN(C(=O)c2ccco2)CC1 | -12 | 2 | -6 | 2
Oc1ccccc1C1=NCCNC(C(F)(F)C(F)F)=C1 | -10 | 2 | 6 | -1
COc1ccc(/C(C)=N/NS(=O)(=O)c2cc(C)ccc2C)c(OC)c1 | -17 | 3 | -38 | 13*
O=C(CSC(=S)N1CCOCC1)c1cc2ccccc2oc1=O | 5 | -1 | -36 | 10.0*
CC(C)NCC(O)COc1ccc(Br)cc1 (configuration not stated) | -8 | 1 | -34 | 12*
Cc1cc(-c2nn(-c3ccccc3F)cc2CN2CCC(C(N)=O)CC2)c(C)s1 | 3 | -1 | 4 | -1
CCOc1ccc(S(=O)(=O)N/N=C(\C)c2ccc(OC)cc2OC)cc1 | 14 | -3 | -13 | 11
O=C(Nc1ccc(Cl)c(-c2nc3ccccc3[nH]2)c1)c1ccc2c(c1)OCO2 | -6 | 1 | 7 | -3
CCO[C@@H]1OC(C(=O)NCc2ccccc2)=C[C@H](c2coc3ccccc3c2=O)[C@H]1CCCO | 6 | -1 | -11 | -3
O=C(CCl)N(c1ccccc1)C1CCCCC1 | -178 | 33* | 4 | 42*
O=C(NCCN1CCCCC1)c1cc(OCC(F)(F)F)ccc1OCC(F)(F)F | -2 | 0 | -10 | 10*
COc1ccc(-n2nnnc2SCC(=O)c2cccc(OC)c2)cc1 | 1 | 0 | 14 | -1
COc1ccc(-n2c(CN3CCN(c4ccccc4OC)CC3)nc3ccc([N+](=O)[O-])cc3c2=O)c(OC)c1 | 10 | -2 | -39 | 9.9*
O=C(c1cccc(C(F)(F)F)c1)C1CCCN(Cc2cccc(OCCO)c2)C1 (configuration not stated) | -10 | 2 | -33 | 13*
CCCc1ccc2oc(C(=O)N3CCN(c4cnccn4)CC3)c(C)c2c1 | -16 | 3 | -33 | 13*
SMILES | OPRM1-OPRD1 inv | OPRM1-OPRD1 ag | HTR5A inv ctr | HTR5A ag
CCNc1ccc(S(=O)(=O)N(C)C)cc1NCC(=O)Nc1ccccc1Cl | 12 | -2 | -25 | 3
Cc1cc(C)c2c(c1)CC(C)(C)CC2=O | 9 | -2 | -38 | 9.2*
Cc1[nH]c2ccc(-c3nnc(SCC(=O)c4ccccc4F)o3)cc2c1C | -12 | 2 | -3 | 12*
Oc1ccccc1-c1cc(C(F)(F)C(F)F)[nH]n1 | -13 | 2 | -18 | 11*
COc1cc(S(=O)(=O)NCc2cccnc2)c(OC)cc1Br | 13 | -3 | 9 | 10.0*
CCCN1CCN(CCCNC(=O)C(CC)n2nc(C)c3sc4ccccc4c3c2=O)CC1 (configuration not stated) | 15 | -3 | 6 | 10*
O=C(NCc1cccc(F)c1F)C1CCC(=O)N(C2CC2)C1 (configuration not stated) | 18 | -5 | 4 | 10*
Nc1c(-c2ccc3c(c2)OCCO3)oc2ccccc2c1=O | 9 | -1 | 16 | -4
O=C1CCc2cc(S(=O)(=O)N3CCN(c4cccc(C(F)(F)F)c4)CC3)ccc2N1 | -126 | 25* | -28 | 13*
COCc1ccc(CN2CCCC(C(=O)Nc3ccc(-c4cccc(OC)c4)cc3)C2)o1 (configuration not stated) | -20 | 4 | -13 | 12*
CCCCn1c(SCC(=O)Nc2sc3c(c2C(N)=O)CCC3)nnc1-c1ccccc1 | -13 | 2 | -25 | 14*
COc1ccccc1C(C)NCC(=O)Nc1c(F)cccc1F (configuration not stated) | 3 | 0 | 5 | -2
NNS(=O)(=O)c1ccc2c(c1)Cc1cc(S(=O)(=O)NN)ccc1-2 | 17 | -4 | -45 | 12*
Cc1ccc(CNCC(=O)Nc2ccc(C)cc2Br)cc1 | -10 | 2 | 13 | 12*
O=C(/C=C/c1c(F)cccc1Cl)N1CCc2ccccc2C1 | -11 | 2 | 6 | 4
Cc1c(CCOC(=O)CC23CC4CC(CC(C)(C4)C2)C3)sc[n+]1CC(=O)c1ccccc1 | 15 | -3 | 4 | 13*
O=C(CC(Cc1ccccc1)C(=O)O)Nc1ccccc1 (configuration not stated) | 18 | -4 | -1 | 0
Cc1nc(SCC(=O)NNC(=O)c2ccc(F)cc2)c2ccccc2n1 | 8 | -2 | -31 | 13*
Cc1c(Nc2cc(Cl)c3nonc3c2[N+](=O)[O-])c(=O)n(-c2ccccc2)n1C | 46* | -9 | 33* | -13
Cc1ccc(-c2nc3cccnc3s2)cc1NS(=O)(=O)c1ccc2c(c1)OCCO2 | 0 | 0 | -46 | 15
COc1cc(N=Nc2ccc(C)cc2S(N)(=O)=O)c(C)cc1N | 12 | -2 | -35 | 9.8*
O=C(O)Cn1nnc(COc2ccccc2)n1 | 3 | 0 | -19 | 7
C=CCNC(=O)c1onc(CSc2ccccc2)c1C(=O)NCC=C | 0 | 0 | 17 | -2
CC(C)CC(=O)Nc1cc2nn(-c3ccccc3)nc2cc1Cl | 2 | 0 | 10 | 9.1*
Cc1ccc(NC(=O)Cc2nc(-c3c[nH]c(C(=O)N4CCCC4)c3)cs2)c(C)c1 | 0 | 0 | -13 | 5
